Some test systems named below: HCT-15 colon; HT29 colon; SNB-75 CNS; SNB-19 CNS; U251 CNS; PC-3 prostate; SK-MEL-5 melanoma; UACC-62 melanoma; LOX IMVI melanoma; SK-MEL-28 melanoma; SK-MEL-2 melanoma; SN12C renal; ACHN renal; CAKI-1 renal; A498 renal; CCRF-CEM leukemia; MOLT-4 leukemia; UO-31 renal; TK-10 renal; EKVX NSCLC.
What all share (assay): NCI-60 one-dose screen, 48 h (100 = growth as untreated, 0 = no growth, -100 = all killed)
Common to all, as to conditions: 10 µM unless noted

This is part of a sample that, as a whole, favours compounds with a hit. Of some 83,000 tested, about 20% had one in any assay.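 Assay: single dose, 48 h. Readout: percent growth (0 = no net growth; negative = cell death). Active: <10.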 A number with no mark means an inactive call. Activity calls are given as the source filed them.

Consider `COc1cccc(/C=C/c2c(C(=O)O)cccc2[N+](=O)[O-])c1OC`, for which the growth with HCT-15 colon is 103%; in the assay with HT29 colon it was 104%; with SNB-75 CNS, 89.3%; in the assay with SNB-19 CNS, 105%; in the assay with U251 CNS, 95.9%; in the assay with PC-3 prostate, 96.8%. Also, the growth is 106% with SK-MEL-5 melanoma; 109% in the assay with UACC-62 melanoma; 99.2% in the assay with LOX IMVI melanoma; 109% in the assay on SK-MEL-28 melanoma; 102% with SK-MEL-2 melanoma; 103% in the assay on SN12C renal. Besides, the growth in the assay on ACHN renal was 100%; with CAKI-1 renal, 94.2%; with A498 renal it was 88.4%; in the assay on CCRF-CEM leukemia, 101%; in the assay with MOLT-4 leukemia, 96.1%.

Consider `CCN(CC)P(=O)(N(CC)CC)N(CCCSC/C=C(\C)CC/C=C(\C)CCC=C(C)C)CCCN1CCN(C)CC1`, for which the growth is 93.2% with HCT-15 colon; 98.9% in the assay with HT29 colon; 93% with SNB-75 CNS; 92.8% in the assay with SNB-19 CNS; 101% in the assay on U251 CNS; 95.5% with PC-3 prostate. Moreover, the growth is 100% in the assay with SK-MEL-5 melanoma; 94.2% in the assay on UACC-62 melanoma; 81.3% in the assay on LOX IMVI melanoma; 107% with SK-MEL-28 melanoma; 118% in the assay on SK-MEL-2 melanoma; 92.9% in the assay with SN12C renal. Further, the growth with UO-31 renal is 92.8%; in the assay with ACHN renal, 119%; in the assay with CAKI-1 renal, 89.9%; in the assay on A498 renal, 77.2%; in the assay with CCRF-CEM leukemia, 87.2%; with MOLT-4 leukemia it was 93.1%.

Consider `Cc1ccc(OCCn2c(C)nn(-c3ccc(Cl)cc3)c2=O)cc1`, for which the growth was 111% in the assay with HCT-15 colon; 119% in the assay with HT29 colon; 82.6% in the assay with SNB-75 CNS; 109% in the assay with SNB-19 CNS; 101% with U251 CNS; 92.4% with PC-3 prostate. The growth was 109% in the assay with SK-MEL-5 melanoma; 103% in the assay with UACC-62 melanoma; 96.3% in the assay on LOX IMVI melanoma; 101% in the assay with SK-MEL-28 melanoma; 146% with SK-MEL-2 melanoma; 105% in the assay with SN12C renal. Moreover, the growth was 131% in the assay with TK-10 renal; 103% in the assay on ACHN renal; 93.7% with CAKI-1 renal; 117% in the assay with A498 renal; 99.9% in the assay on CCRF-CEM leukemia; 111% in the assay with MOLT-4 leukemia.

For the molecule `Cc1cc(C)c(NC(=O)c2sc3nc4c(cc3c2N)CN(Cc2ccccc2)CC4)c(C)c1`, the growth in the assay on HCT-15 colon is 21.7%; in the assay on HT29 colon, 7.19% (active); in the assay on SNB-75 CNS it was 7.64% (active); in the assay with SNB-19 CNS it was 42.9%; with U251 CNS, 32.9%; with PC-3 prostate it was 22%. The growth was 26.1% in the assay with SK-MEL-5 melanoma; 24.5% with UACC-62 melanoma; 38.7% in the assay with LOX IMVI melanoma; 57.1% in the assay on SK-MEL-28 melanoma; 24% in the assay on SK-MEL-2 melanoma; 23.9% in the assay on SN12C renal. Further, the growth is 67.6% with TK-10 renal; 45.7% in the assay on ACHN renal; 1.87% (active) in the assay with A498 renal; 16.6% in the assay on CCRF-CEM leukemia; 25% in the assay on MOLT-4 leukemia.

Turning to `NC(=O)NNC(=O)c1ccccc1`, the growth was 97.6% in the assay on HCT-15 colon; 113% in the assay with HT29 colon; 85.9% with SNB-75 CNS; 111% in the assay with SNB-19 CNS; 97.7% with U251 CNS; 104% in the assay with SK-MEL-5 melanoma. Besides, the growth with UACC-62 melanoma is 104%; in the assay with LOX IMVI melanoma, 96.5%; with SK-MEL-28 melanoma, 117%; in the assay with SK-MEL-2 melanoma it was 128%; in the assay with EKVX NSCLC it was 96.3%; in the assay on SN12C renal, 114%. The growth is 89.8% with UO-31 renal; 103% with TK-10 renal; 109% in the assay on ACHN renal; 92.5% in the assay with CAKI-1 renal; 124% with A498 renal; 105% in the assay on CCRF-CEM leukemia. For the same molecule, in the assay with MOLT-4 leukemia, the growth is 102%.

In the case of `O=C(Nc1ccc(Cl)cc1)c1cc(-c2ccc(F)cc2)c2sc(=O)[nH]c2n1`, the growth in the assay on HCT-15 colon was 13.1%; in the assay with HT29 colon, 16.9%; with SNB-75 CNS, -5.08% (active); in the assay on SNB-19 CNS, 19.3%; in the assay with U251 CNS, 9.42% (active); in the assay with PC-3 prostate it was 10.3%. In addition, the growth in the assay on SK-MEL-5 melanoma is -86.1% (active); in the assay with UACC-62 melanoma, 26.9%; in the assay with LOX IMVI melanoma, 8.5% (active); in the assay on SK-MEL-28 melanoma it was 25.4%; in the assay with SK-MEL-2 melanoma it was 14.3%; in the assay with SN12C renal, 11.9%. Also, the growth was 20.8% in the assay with TK-10 renal, 2.34% (active) with ACHN renal, -12.7% (active) in the assay on CAKI-1 renal and 13.9% in the assay on MOLT-4 leukemia.

Regarding `COc1ccc(NC(=O)CSc2nc3ccccc3c(=O)n2-c2ccccc2C(F)(F)F)c(OC)c1OC`, the growth in the assay on HCT-15 colon is 105%; with HT29 colon, 104%; with SNB-75 CNS, 83.9%; in the assay on SNB-19 CNS, 88.8%; in the assay on U251 CNS, 95.7%; in the assay with PC-3 prostate, 100%. Moreover, the growth in the assay with SK-MEL-5 melanoma was 98.2%; in the assay with UACC-62 melanoma it was 87.5%; in the assay on LOX IMVI melanoma, 98.9%; in the assay on SK-MEL-28 melanoma, 106%; in the assay with SK-MEL-2 melanoma it was 121%; in the assay with SN12C renal it was 93%. Besides, the growth in the assay with UO-31 renal was 91.9%; with ACHN renal it was 99.2%; in the assay on CAKI-1 renal, 98.4%; in the assay on A498 renal it was 74.8%; in the assay with CCRF-CEM leukemia, 101%; in the assay with MOLT-4 leukemia, 107%.

For the molecule `COc1ccc(/C=C/C(=O)c2cc(OC)c(OC)c(OC)c2)cc1OCc1cn(Cc2ccc(F)cc2)nn1`, the growth in the assay on HCT-15 colon was 23.8%; with HT29 colon, 4.82% (active); with SNB-75 CNS, 27.5%; in the assay on SNB-19 CNS, 78.4%; in the assay on U251 CNS, 19.3%; with PC-3 prostate, 35.1%. The growth in the assay with SK-MEL-5 melanoma is 80.8%; with UACC-62 melanoma it was 64.4%; in the assay on LOX IMVI melanoma, 13.3%; with SK-MEL-28 melanoma, 87.3%; in the assay on SK-MEL-2 melanoma, 90%; in the assay with SN12C renal, 29.2%. The growth was 30.8% with UO-31 renal; 57.9% in the assay with ACHN renal; 4.33% (active) in the assay on CAKI-1 renal; 78.7% with A498 renal; 0.459% (active) in the assay with CCRF-CEM leukemia; 58.1% in the assay on MOLT-4 leukemia.

`O=C(O)c1cccc([N+](=O)[O-])c1/C=C/c1ccccc1`: the growth was 102% in the assay on HCT-15 colon; 100% in the assay with HT29 colon; 86.9% with SNB-75 CNS; 101% with SNB-19 CNS; 97.4% in the assay on U251 CNS; 124% in the assay with PC-3 prostate. Further, the growth in the assay on SK-MEL-5 melanoma is 103%; with UACC-62 melanoma, 107%; with LOX IMVI melanoma, 96%; in the assay on SK-MEL-28 melanoma, 105%; with SK-MEL-2 melanoma, 106%; in the assay with SN12C renal, 98.7%. The growth is 92.9% with UO-31 renal; 110% in the assay on ACHN renal; 93.4% in the assay on CAKI-1 renal; 89.1% with A498 renal; 103% with CCRF-CEM leukemia; 97.7% in the assay with MOLT-4 leukemia.
